Screening results (PubChem)
Shown are actives, neighbours in structure and some others; about 19% of the full set was active somewhere.
Shiga toxin inh: A qHTS for Small Molecule Inhibitors of Shiga Toxin | Vero cells, Shiga toxin protein synthesis inhibition reporter | inhibition, % at 38.7 µM | 290,000 tested, 9.2% active; in the data active = inhibition mostly above about 28%, no sharp cut-off; inactive = mostly below about 43%; note: 0% is about no effect
Pf growth 96h: Primary qHTS for delayed death inhibitors of the malarial parasite plastid, 96 hour incubation; 320,000 tested, 6.9% active; Potency, µM (titrated, usually from 28.7 µM), for inactives: at the highest dose activity change, negative = inhibition, actives largely listed as inhibitors; P. falciparum luciferase reporter growth, 96 h; AID 504834, 2011; note: potency is the fitted concentration of half-maximal effect; % is set by controls: 0 for no effect and ±100 for the full control effect
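Delayed-death screen, second-generation endpoint: infected erythrocytes, 2% hematocrit, 0.05% parasitemia final; 96 hours at 37 C, 5% CO2; luciferase detection reagent; luminescence decrease equals reduced growth.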
Pf growth 48h: Primary qHTS for delayed death inhibitors of the malarial parasite plastid, 48 hour incubation; Potency, µM (series often up to 28.7 µM), for the others: top-dose activity change, negative = inhibition, actives largely listed as inhibitors; P. falciparum luciferase growth in erythrocytes, 48 h; 310,000 tested, 5.9% active; note: potency is the fitted concentration of half-maximal effect; % is set by controls: 0 for no effect and ±100 for the full control effect
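Luminescence readout; reporter = integrated firefly luciferase in P. falciparum. RBC culture at 2% hematocrit, 0.1% parasitemia final, 37 C/5% CO2; decreased signal taken as growth inhibition.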
SARS PLpro yeast-1: qHTS of Yeast-based Assay for SARS-CoV PLP. 330,000 tested, 0.19% active. S. cerevisiae expressing SARS-CoV PLpro, growth rescue. Potency, µM (titrated, usually from 32.9 µM), for inactives: top-dose activity, positive = growth rescue, most hits filed as activators; calls by dose curve; note: potency is the fitted concentration of half-maximal effect; 0% is about no effect; nearly all actives have a fitted effect of over 55% in size
AMA1 RON2 block: qHTS for Inhibitors of AMA1-RON; Towards Development of Antimalarial Drug Lead: Primary Screen; Plasmodium falciparum AMA1 (3D7) - RON2 peptide interaction; 360,000 tested, 0.2% active; AID 720542, 2013; Potency, µM (highest dose often 58.2 µM), inactives show at the highest dose activity change, negative = inhibition, actives largely listed as inhibitors; AlphaScreen AMA1-biotinylated RON2 peptide binding;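 note: potency is the fitted concentration of half-maximal effect; 0% = vehicle wells and -100% = peptide control; nearly all actives have a fitted effect of over 45% in size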
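AMA1 (3D7) with his tag at 25 nM final met compounds first, then biotinylated RON2 peptide at 25 nM; detection used donor plus acceptor beads, 10 µg/mL apiece, read by AlphaScreen after 30 min at room temperature.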
Cycloheximide cs: Cycloheximide Counterscreen for Small Molecule Inhibitors of Shiga Toxin. 300,000 tested, 12% active. max response, %. cell reporter, cycloheximide protein synthesis inhibition counterscreen; in the data active = max response mostly above about 13%, no sharp cut-off; inactive = mostly below about 14%; note: read at 38.3 µM for the half of the compounds with a filed dose; 0% is about no effect
SARS PLpro yeast-2: qHTS of Yeast-based Assay for SARS-CoV PLP: Hit Validation | shares compounds with SARS PLpro yeast-1 | yeast expressing SARS-CoV PLpro, growth phenotype rescue | calls only | 1,000 tested, 19% active; call rule not given here
Numbers without * were called inactive; i = inactive; ? = inconclusive; nt = no result shown; + = active, no number; [ ] = another dose, or the depositor's remark. Unless noted, calls come from the whole dose curve; as a rule, active = well fitted curve in the direction sought with a large enough effect; inconclusive = small, poorly fitted or top-dose-only effect, or another doubt; inactive = no such curve, though single readings can be large; an effect the other way counts as inactive or inconclusive.

SMILES	Shiga toxin inh	Pf growth 96h	Pf growth 48h	SARS PLpro yeast-1	AMA1 RON2 block	Cycloheximide cs	SARS PLpro yeast-2
Cc1onc(-c2ccccc2)c1C(=O)OCC(=O)Nc1ccccc1	nt	-4%	?	4%	-11%	nt	nt
Cc1ccc(-n2ncc3c(NCCCOC(C)C)ncnc32)c(C)c1	75	?	?	1%	4%	-3	nt
Cc1cccc(NC(=O)COC(=O)CNC(=O)C2CCCCC2)c1	2	43%	nt	?	29%	9	i
CCc1ccccc1NC(=S)N(CCCN1CCOCC1)Cc1cccs1	0	2.6µM*	-17%	?	0%	4	i
COc1cc(C(=O)Nc2nnc(SCC(=O)NCC3CCCO3)s2)cc(OC)c1OC (stereo not drawn)	24	?	-11%	4.5µM*	7%	2	i
O=C(COc1nsnc1N1CCOCC1)N/N=C/c1ccccc1O	14	-89%	?	?	72%	55	i
Cc1nc2ccccc2n1CC(=O)OCC(=O)NCCc1ccccc1	-13	26%	nt	-5%	5%	-3	nt
CS(=O)(=O)c1ccc(C(=O)OCC(=O)N2CCCc3ccccc32)cc1	nt	30%	-1%	1%	-2%	nt	nt
CCN(C(=O)CSc1nnc(-c2ccccc2)o1)c1c(N)n(Cc2ccccc2)c(=O)[nH]c1=O	2	?	25%	?	-7%	9	i
CC(/C=C/c1ccccc1)=N\NC(N)=S	52*	?	10µM*	13µM*	21%	27*	+
Cc1ccc(NS(=O)(=O)c2c(C)[nH]c(=O)[nH]c2=O)cc1F	-1	?	13%	2%	-3%	-1	nt
COc1cccc(CNC(=O)c2ccc(CS(=O)(=O)Cc3ccccc3C)o2)c1	15	19%	-19%	?	0%	8	i
COC(=O)CNC(c1ccccc1)c1cc(C)ccc1NC(=O)c1cccc(Cl)c1 (stereo not drawn)	-11	13µM*	?	?	2%	-3	i
CC[n+]1c(/C=C(/C)SC)sc2ccccc21	6	?	1.7µM*	3.5µM*	-9%	-2	i
O=C(N/N=C/c1cc(Cl)ccc1O)C(=O)Nc1ccccc1OC(F)(F)C(F)F	15	0%	?	2µM*	23%	-3	i
O=C(Nc1ccc(Cl)cc1)N(CCCN1CCOCC1)Cc1cccs1	-4	?	nt	?	-4%	1	i
CC(NS(=O)(=O)c1cc2c3c(c1)CCN3C(=O)CC2)c1ccccc1 (stereo not drawn)	nt	nt	nt	nt	-9%	nt	nt
CC1(C)CC(=O)C(C=NCCN2CCN(C(=S)Nc3ccccc3)CC2)=C(O)C1	-3	50%	-9%	?	23%	-1	i
CCCCOC(=O)C[N+](C)(C)CCOC1CC2CCC1(C)C2(C)C (stereo not drawn)	-4	?	1.5µM*	nt	-5%	-3	i
COc1cccc(C(=O)Oc2c(CN3CCOCC3)cc(Cl)c3cccnc23)c1	-6	nt	4.7µM*	?	-74%	28	i
Cc1cc(C)c(S(=O)(=O)N2CCCOC2CNC(=O)C(=O)NCCCn2ccnc2)c(C)c1 (stereo not drawn)	-1	13%	-12%	?	7%	-1	?
O=C(COC(=O)c1ccccc1NCCO)NNC(=O)c1cccs1	nt	37%	2%	?	45%	nt	i
CC1C(=O)N2CCCc3cc(NC(=O)C4CC4)cc1c32 (stereo not drawn)	nt	24%	-5%	0%	-2%	nt	nt
COc1ccc(C(=O)CC(=O)C(=O)NCCc2cccc(C)c2)cc1	9	12%	-8%	20µM*	5%	8	+
CC(C)CC(=O)NN(C)c1nc(-c2ccccc2)nnc1C(F)(F)F	-9	?	nt	?	-16%	0	i
SMILES	Shiga toxin inh	Pf growth 96h	Pf growth 48h	SARS PLpro yeast-1	AMA1 RON2 block	Cycloheximide cs	SARS PLpro yeast-2
O=C(COC(=O)c1ccccc1[N+](=O)[O-])NNC(=O)c1cccs1	11	14%	0%	-3%	25%	-2	nt
Cc1cc(NS(=O)(=O)c2ccc(NC(=O)Cc3ccccc3)cc2)nc(C)n1	-5	?	1%	-1%	-5%	-6	nt
COc1ccc(S(=O)(=O)N(CC(=O)N2CCN(c3ccccc3OC)CC2)c2ccccc2)cc1	6	22%	?	4.5µM*	15%	9	i
CCCC(=O)Nc1ccc(Cc2ccc(NC(=O)CCC)c(C(=O)O)c2)cc1C(=O)O	-4	-149%[1.15 µM]	1%	1%	9%	-1	nt
CCCCN1CCC[C@H]1CNC(=O)c1cc(C#N)c2ccccc2c1OC	-8	nt	nt	nt	nt	7	nt
O=c1c2ccccc2nc(COc2ccccc2)n1/N=C/c1cc([N+](=O)[O-])ccc1O	12	?	2.6µM*	5.6µM*	-8%	7	?
CCn1c(CCC(=O)Nc2cc(F)ccc2C)nc2cc(S(=O)(=O)N(C)C)ccc21	-5	-3%	?	8%	4%	-5	nt
CC(NC(=O)c1ccc2ccccc2n1)c1ccc(Br)cc1 (stereo not drawn)	-3	?	2%	-54%	24%	8	nt
Cc1cc(/C=N/n2c(COc3ccccc3C)nc3ccccc3c2=O)c(O)c([N+](=O)[O-])c1	57*	?	3.3µM*	3.5µM*	?	62*	+
C[C@H](NC(=O)c1nc[nH]c1C(=O)NCc1ccccc1)c1ccccc1	nt	-1%	0%	2%	94%	nt	nt
Nc1nonc1C(=Nc1ccccc1)NO	-2	?	12%	?	4%	1	i
CS(=O)(=O)c1ncc(Cl)c(C(=O)Nc2ccc(OC(F)F)cc2)n1	-6	?	1%	-13%	36%	-8	nt
Cc1ccc(Oc2c(C(N)=O)cc([N+](=O)[O-])cc2[N+](=O)[O-])cc1	-2	?	-4%	12%	4%[2.32 µM]	2	nt
O=C(Cc1csc(N2CCOCC2)n1)N/N=C/c1ccc(O)c(O)c1O	-13	1%	1%	10µM*	?	9	i
Cc1cccc(C2=NN(c3ccc(Br)cc3)[C@@H](C(=O)N3CCOC3=O)[C@@H]2c2ccccc2)c1	-5	nt	nt	3.5µM*	71%	-3	i
O=S(=O)(NCCc1csc(-c2cccnc2)n1)c1ccc2c(c1)OCCO2	-8	?	-4%	?	-3%	-2	i
CCOc1ccc(C(=O)C(C)OC(=O)CN2C(=O)NC(C)(C)C2=O)cc1 (stereo not drawn)	nt	6%	?	0%	21%	nt	nt
